{"source": "the supplement of paper PMC8975748", "note": "Where a name gives a salt, the structure may show the parent alone.", "data": [{"tested_on": "Saccharomyces cerevisiae BY4741 SeMeCo community", "experiment": "z-score of subpopulation abundance vs DMSO median, subpopulation auxotrophic for L; higher = larger share of this subpopulation than in DMSO controls", "settings": "10 µM; 24 h; SM minimal medium; subpopulation (auxotrophy): L", "procedure": "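Fluorescent four-plasmid SeMeCo (self-establishing metabolically cooperating S. cerevisiae BY4741 community; plasmids pH-mRuby2, pL-mWasabi, pU-eCFP, pM-TagRFP657) was grown 24 h in minimal SM medium with each Selleck FDA-approved drug at 10 µM in 384-well plates. Cells were fixed and imaged by high-content confocal microscopy. For each auxotrophic subpopulation (and the prototroph), a z-score gives the deviation from the DMSO vehicle-control population median.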", "values": [{"smiles": "CC[C@H]1[C@@H]2C[C@H]3[C@@H]4N(C)c5ccccc5[C@]45C[C@@H]([C@@H]2[C@H]5O)N3[C@@H]1O", "note": "[Ajmaline]", "z-score of subpopulation abundance": -0.67}, {"smiles": "O=[N+]([O-])C(Br)(CO)CO", "note": "[Bronopol]", "z-score of subpopulation abundance": -0.82}, {"smiles": "C=CN1CCCC1=O.II", "note": "[Povidone iodine]", "z-score of subpopulation abundance": 0.47}, {"smiles": "CN[C@@H]1[C@@H](O)[C@@H](O[C@@H]2[C@@H](O)[C@H](O[C@H]3O[C@H](CN)CC[C@H]3N)[C@@H](N)C[C@H]2N)OC[C@]1(C)O.CN[C@@H]1[C@@H](O)[C@@H](O[C@@H]2[C@@H](O)[C@H](O[C@H]3O[C@H]([C@@H](C)N)CC[C@H]3N)[C@@H](N)C[C@H]2N)OC[C@]1(C)O.CN[C@@H]1[C@@H](O)[C@@H](O[C@@H]2[C@@H](O)[C@H](O[C@H]3O[C@H]([C@@H](C)NC)CC[C@H]3N)[C@@H](N)C[C@H]2N)OC[C@]1(C)O", "note": "[Gentamicin Sulfate]", "z-score of subpopulation abundance": -0.91}, {"smiles": "Nc1ccncc1", "note": "[4-Aminopyridine]", "z-score of subpopulation abundance": 0.44}, {"smiles": "CN(C)[C@@H]1C(=O)C(C(N)=O)=C(O)[C@@]2(O)C(=O)C3=C(O)c4c(O)cccc4[C@@](C)(O)[C@H]3C[C@@H]12", "note": "[Tetracycline HCl]", "z-score of subpopulation abundance": -0.47}, {"smiles": "CCOC(=O)Nc1ccc(NCc2ccc(F)cc2)cc1N", "note": "[Retigabine 2HCl]", "z-score of subpopulation abundance": -0.41}, {"smiles": "CN[C@@H]1[C@@H](O)[C@@H](O[C@@H]2[C@@H](O)[C@H](O[C@H]3O[C@H]([C@@H](C)O)[C@@H](O)[C@H](O)[C@H]3N)[C@@H](N)C[C@H]2N)OC[C@]1(C)O", "note": "[Geneticin (G418 Sulfate)]", "z-score of subpopulation abundance": 0.54}, {"smiles": "CN1[C@@H]2C[C@@H](OC(=O)[C@H](CO)c3ccccc3)C[C@H]1[C@@H]1O[C@@H]12", "note": "[Scopolamine HBr]", "z-score of subpopulation abundance": -0.33}, {"smiles": "Cc1cc(C(C#N)c2ccc(Cl)cc2)c(Cl)cc1NC(=O)c1cc(I)cc(I)c1O", "note": "(stereo not given) [Closantel]", "z-score of subpopulation abundance": 1.28}, {"smiles": "C[C@H]1O[C@H](O[C@H]2[C@H](O)[C@@H](O)[C@@H](O)[C@H](O)[C@@H]2O)[C@@H](N)C[C@@H]1NC(=N)C(=O)O", "note": "[Kasugamycin hydrochloride]", "z-score of subpopulation abundance": 0.8}, {"smiles": "C=C(C)[C@H]1Cc2c(ccc3c2O[C@@H]2COc4cc(OC)c(OC)cc4[C@@H]2C3=O)O1", "note": "[Rotenone (Barbasco)]", "z-score of subpopulation abundance": 0.46}, {"smiles": "NCCc1c[nH]c2ccc(O)cc12", "note": "[Serotonin HCl]", "z-score of subpopulation abundance": -1.08}, {"smiles": "CCN(C)C(=O)Oc1cccc([C@H](C)N(C)C)c1", "note": "[Rivastigmine Tartrate]", "z-score of subpopulation abundance": 1.02}, {"smiles": "CC(C)(O)C(Cl)(Cl)Cl", "note": "[Chlorobutanol]", "z-score of subpopulation abundance": 0.36}, {"smiles": "CN1[C@@H]2CC[C@H]1C[C@@H](OC(=O)C(CO)c1ccccc1)C2", "note": "(stereo not given in full) [Atropine sulfate monohydrate]", "z-score of subpopulation abundance": -0.2}, {"smiles": "CC[C@H]1CN2CC[C@]3(C(=O)Nc4ccccc43)[C@@H]2C[C@@H]1/C(=C\\OC)C(=O)OC", "note": "[Rhynchophylline]", "z-score of subpopulation abundance": -0.82}, {"smiles": "CN(C)[C@@H]1C(=O)C(C(N)=O)=C(O)[C@@]2(O)C(=O)C3=C(O)c4c(O)cccc4[C@@](C)(O)[C@H]3[C@H](O)[C@@H]12", "note": "[Oxytetracycline (Terramycin)]", "z-score of subpopulation abundance": 0.2}, {"smiles": "CN1[C@@H]2C[C@@H](OC(=O)[C@H](CO)c3ccccc3)C[C@H]1[C@@H]1O[C@@H]12", "note": "[Scopolamine HBr trihydrate]", "z-score of subpopulation abundance": -0.39}, {"smiles": "C[N+](C)(C)CCCCCCCCCC[N+](C)(C)C", "note": "[Decamethonium Bromide]", "z-score of subpopulation abundance": -0.55}, {"smiles": "CNC1CC(N)C(O)C(OC2OC(CO)C(O)C3OC4(OC(C(N)CO)C(O)C(O)C4O)OC23)C1O", "note": "(stereo not given) [Hygromycin B]", "z-score of subpopulation abundance": 0.12}, {"smiles": "CC(=O)O[C@H]1C[C@@H]2CC[C@@H]3[C@H](CC[C@@]4(C)[C@H]3C[C@H]([N+]3(C)CCCCC3)[C@@H]4OC(C)=O)[C@@]2(C)C[C@@H]1[N+]1(C)CCCCC1", "note": "[Pancuronium dibromide]", "z-score of subpopulation abundance": -0.47}, {"smiles": "O=c1cccc2n1C[C@@H]1CNC[C@H]2C1", "note": "[Cytisine]", "z-score of subpopulation abundance": 0.2}, {"smiles": "C[N+]1(C)[C@@H]2C[C@@H](OC(=O)[C@H](CO)c3ccccc3)C[C@H]1[C@@H]1O[C@@H]12", "note": "[Methscopolamine]", "z-score of subpopulation abundance": 0.57}, {"smiles": "C=C[C@H]1CN2CC[C@H]1C[C@H]2[C@H](O)c1ccnc2ccccc12", "note": "[Cinchonidine]", "z-score of subpopulation abundance": 0.13}, {"smiles": "Oc1cc(Cl)ccc1Oc1ccc(Cl)cc1Cl", "note": "[Triclosan]", "z-score of subpopulation abundance": -0.94}, {"smiles": "CN1c2ccccc2C(NCCCCCCC(=O)O)c2ccc(Cl)cc2S1(=O)=O", "note": "(stereo not given) [Tianeptine sodium]", "z-score of subpopulation abundance": -0.37}, {"smiles": "CCOC(=O)Nc1ccc(NCc2ccc(F)cc2)cc1N", "note": "[Retigabine]", "z-score of subpopulation abundance": -0.58}, {"smiles": "CC(=O)OCC1=C(C(=O)O)N2C(=O)C(N)C2SC1", "note": "(stereo not given) [7-Aminocephalosporanic acid]", "z-score of subpopulation abundance": 0.13}, {"smiles": "CCC1=C[C@H]2CN3CCc4c([nH]c5ccccc45)[C@](C(=O)OC)(C2)[C@H]13", "note": "[Catharanthine]", "z-score of subpopulation abundance": -0.77}, {"smiles": "CN(C)[C@@H]1C(=O)C(C(N)=O)=C(O)[C@@]2(O)C(=O)C3=C(O)c4c(O)ccc(Cl)c4[C@@](C)(O)[C@H]3C[C@@H]12", "note": "[Chlortetracycline HCl]", "z-score of subpopulation abundance": -0.76}, {"smiles": "Nc1nc(N)nc(NC2CC2)n1", "note": "[Cyromazine]", "z-score of subpopulation abundance": 0.49}, {"smiles": "C[C@@H]1CC[C@H]2[C@@H](C)C(=O)O[C@@H]3O[C@@]4(C)CC[C@@H]1[C@]32OO4", "note": "[Artemisinin]", "z-score of subpopulation abundance": -0.11}, {"smiles": "COc1ccc2[nH]cc(CCN)c2c1", "note": "[5-Methoxytryptamine]", "z-score of subpopulation abundance": 0.52}, {"smiles": "O=C(O[C@H]1C[N+]2(CCCOc3ccccc3)CCC1CC2)C(O)(c1cccs1)c1cccs1", "note": "[Aclidinium Bromide]", "z-score of subpopulation abundance": -1.04}, {"smiles": "O=C(O[C@H]1C[C@H]2CC[C@@H](C1)[N+]21CCCC1)C(O)(c1ccccc1)c1ccccc1", "note": "[Trospium chloride]", "z-score of subpopulation abundance": -0.17}, {"smiles": "O=c1[nH]c2ccccc2n1CCCN1CCC(n2c(=O)[nH]c3cc(Cl)ccc32)CC1", "note": "[Domperidone]", "z-score of subpopulation abundance": 0.55}, {"smiles": "NCC(O)c1ccc(O)cc1", "note": "(racemic) [(+,-)-Octopamine HCl]", "z-score of subpopulation abundance": -0.17}, {"smiles": "CN(C)[C@@H]1C(=O)C(C(N)=O)=C(O)[C@@]2(O)C(=O)C3=C(O)c4c(O)cccc4[C@@](C)(O)[C@H]3[C@H](O)[C@@H]12", "note": "[Oxytetracycline Dihydrate]", "z-score of subpopulation abundance": -0.76}, {"smiles": "CCN(C)C(=O)Oc1cccc([C@H](C)N(C)C)c1", "note": "[Rivastigmine]", "z-score of subpopulation abundance": -0.94}]}]}
